# High-throughput results deposited in PubChem by several laboratories.
# Compounds with a hit are over-represented: about 3.1% of the library has one in this group of screens.
# BoNT A protease – inhibitors of Botulinum neurotoxin A light chain protease; multiplex microsphere protease substrate cleavage, flow cytometry; inhibition, % at 10 µM; actives 0.17% (n = 360,000); AID 588499; also: plate controls were buffer without enzyme for full effect and enzyme alone for no effect
# PriA SSB inh – inhibitors of Klebsiella pneumoniae PriA binding to SSB C-terminal tail | AlphaScreen SSBct-PriA binding, biotinylated peptide | actives 0.6% (n = 430,000) | inhibition, % at 33 µM; in the data active = inhibition mostly above about 37%, no sharp cut-off; inactive = mostly below about 20%;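 also: plate controls were negative control peptide for no effect and reference peptide for full effect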
# BoNT-F LC inh – inhibitors of Botulinum neurotoxin F light chain protease | Multiplex microsphere protease cleavage assay, flow cytometry | inhibition, % at 10 µM | actives 0.22% (n = 360,000); in the data active = inhibition above about 35%, passing the limit was not always enough; inconclusive = no clear call, values can overlap the other calls; also: plate controls were buffer without enzyme for full effect and enzyme alone for no effect
# Autofluor counter – counter-screen for toxin protease inhibitors: compound fluorescence | AID 624483 | fluorescence intensity (concentration not given with the values) | compound autofluorescence counterscreen, microsphere flow cytometry; hits give high values | actives 3.1% (n = 360,000); in the data active = fluorescence intensity above about 16000; inconclusive = no clear call, values can overlap the other calls
# Anthrax LF prot – inhibitors of Bacillus anthracis lethal factor protease; P15917; multiplex microsphere protease cleavage assay, LF; inhibition, % at 10 µM; actives 0.12% (n = 360,000); AID 588501; also: plate controls were buffer without enzyme for full effect and enzyme alone for no effect
# Target sequence (P15917 whole entry, looked up): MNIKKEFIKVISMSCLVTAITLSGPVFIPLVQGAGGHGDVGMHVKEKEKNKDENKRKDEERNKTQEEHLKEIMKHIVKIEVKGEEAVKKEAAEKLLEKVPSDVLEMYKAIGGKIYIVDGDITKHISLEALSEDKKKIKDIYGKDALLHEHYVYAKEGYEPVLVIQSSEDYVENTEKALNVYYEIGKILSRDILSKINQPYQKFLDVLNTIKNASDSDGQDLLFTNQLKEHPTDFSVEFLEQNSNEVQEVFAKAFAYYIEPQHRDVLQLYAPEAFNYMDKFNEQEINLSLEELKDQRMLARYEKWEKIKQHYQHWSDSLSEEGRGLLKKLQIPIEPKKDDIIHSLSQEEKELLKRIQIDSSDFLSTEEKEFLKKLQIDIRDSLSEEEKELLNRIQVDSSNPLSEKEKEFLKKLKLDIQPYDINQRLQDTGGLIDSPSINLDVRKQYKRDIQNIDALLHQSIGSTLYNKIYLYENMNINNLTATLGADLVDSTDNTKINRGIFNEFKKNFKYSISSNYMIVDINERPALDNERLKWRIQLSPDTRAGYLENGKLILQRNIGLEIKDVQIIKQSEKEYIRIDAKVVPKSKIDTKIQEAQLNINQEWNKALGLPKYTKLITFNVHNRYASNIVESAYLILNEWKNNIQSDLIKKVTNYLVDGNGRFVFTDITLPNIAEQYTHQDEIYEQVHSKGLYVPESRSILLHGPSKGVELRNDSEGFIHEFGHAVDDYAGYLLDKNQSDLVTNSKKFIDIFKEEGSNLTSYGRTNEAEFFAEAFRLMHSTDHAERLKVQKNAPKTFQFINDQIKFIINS
# An asterisk follows results filed as active; ? = inconclusive; · = no result shown. Rule as the data show it, unless noted: active = inhibition above about 30%; inconclusive = no clear call, values can overlap the other calls; inactive = below that.
SMILES,BoNT A protease,PriA SSB inh,BoNT-F LC inh,Autofluor counter,Anthrax LF prot
O=C(c1ccco1)N1CCN(c2nc(C(F)(F)F)nc3c2nnn3Cc2ccccc2)CC1,-3.4,0.6,-7.4,24937*,-6.4
Cc1oc(C(=O)O)cc1COc1ccc2c3c(c(=O)oc2c1C)CCC3,-0.4,-18.8,-4.9,16185*,0.2
CCOc1cc2[nH]c(=O)n(CCCCC(=O)N3CCCCCC3)c(=O)c2cc1OCC,0.0,-5.6,13.1,9452,-5.2
CC(Nc1nc(N2CCCCC2)nc2ccccc12)c1ccccc1 (stereo not given),?,-7.2,-4.7,21408*,-4.8
CC(C)NC(=O)Nc1nc2c(s1)CN(S(=O)(=O)c1ccc(C(F)(F)F)cc1)CC2,·,7.0,·,·,·
NC(=O)/C=C/C(=O)Nc1cccc(C(F)(F)F)c1,·,-7.0,·,·,·
Cn1c(=O)c2c(ncn2CC(=O)N2Cc3nn(C(C)(C)C)c(-n4cccc4)c3C2)n(C)c1=O,·,12.0,·,·,·
CC1=C(SCc2ccccc2)C(=O)c2ccccc2C1=O,0.5,4.0,-18.5,4317,-1.5
CCOc1cc2[nH]c(=O)n(Cc3ccc(C(=O)NCCOC)cc3)c(=O)c2cc1OCC,-0.7,104.2*,-2.2,4114,-11.4
COc1ccc(Cl)c2sc(N3CCN(C(=O)CSc4ccc(F)cc4)CC3)nc12,·,17.0,·,·,·
CCOC(=O)c1c(NC(=O)c2cc([N+](=O)[O-])ccc2Cl)sc2c1CCC2,·,-9.0,·,·,·
O=C(COc1ccccc1F)N1CCO[C@H](c2cc(Cl)cc(Cl)c2)C1,·,-8.0,·,·,·
O=C(Cc1ccc(Cl)cc1)Nc1ccc2c(c1)N(C(=O)C1CC1)CC2,·,4.0,·,·,·
O=[N+]([O-])c1cc(S(=O)(=O)c2ccc(N3CCCCC3)c([N+](=O)[O-])c2)ccc1N1CCCCC1,1.8,42.0*,2.5,9719,-1.4
C=CCc1c(C)nc2c(-c3ccccc3)cnn2c1NC[C@H]1CCCO1,·,-81.0,·,·,·
O=[N+]([O-])c1cc(F)c(N2CCc3ccccc3C2)cc1N1CCOCC1,·,75.3*,·,·,·
CC(=NNC(=O)c1ccccc1O)c1c(O)cc(C)oc1=O,·,5.4,·,·,·
CCn1nc(C)c(/C=C/C(=O)Nc2ccc(C)cc2C)c1C,4.7,-1.5,38.8*,2035,2.1
CC(=O)/C(=N\Nc1ccccc1)Sc1nnc(-c2ccccc2)n1-c1ccccc1,-0.4,·,-0.9,2531,-1.9
O=C(NCCCN1CCOCC1)c1ccc(CS(=O)(=O)c2ccc(Br)cc2)o1,-0.2,-12.3,-4.0,4344,-2.3
CS(=O)(=O)N(Cc1ccc(C(=O)NCCSCc2ccco2)cc1)c1ccccc1,1.2,2.8,1.5,21841*,-9.1
CCOCCCNC(=O)c1c(C)c(C(=O)OCC)n(C)c1C,?,-16.6,8.0,18479*,-8.0
Cc1ccc(NC(=S)NNC(=O)c2ccco2)cc1,2.2,-1.2,2.3,21506*,0.0
CCCS(=O)(=O)c1c(S(=O)(=O)CCC)c2c(N)cccn2c1C(=O)c1ccccc1,?,5.8,-1.2,16615*,-1.8
CCCCn1nc(NC(=O)c2cccs2)c2cc3ccccc3nc21,3.4,-8.8,4.3,21346*,1.0
SMILES,BoNT A protease,PriA SSB inh,BoNT-F LC inh,Autofluor counter,Anthrax LF prot
Cc1nnc(NC(=O)Cc2csc(Nc3ccc(OC(F)(F)F)cc3)n2)s1,·,-21.0,·,·,·
Cc1nc(SCC(=O)Nc2ccc(Cl)cc2[N+](=O)[O-])nc(C)c1C,-1.3,38.8*,-3.5,2092,-0.7
CCn1c(SCC(=O)N2CCC(C)CC2)nc2sc3c(c2c1=O)CCC3,·,-8.0,·,·,·
O=C(COc1ccc(Cl)cc1)Nc1ccc2c(c1)N(C(=O)C1CC1)CC2,·,-8.0,·,·,·
CCNC(=S)NNC(=O)c1cccn(Cc2ccc(Cl)cc2)c1=O,1.1,2.3,-2.3,22835*,-0.1
O=[N+]([O-])c1ccc(/C=N/NC2=NS(=O)(=O)c3ccccc32)cc1,-0.3,·,2.7,2301,0.3
CCOC(=O)c1c(CSc2ccccc2)n(C)c2cc(Br)c(OCC(O)CN3CCOCC3)cc12 (stereo not given),·,-11.0,·,·,·
O=C(Nc1cccnc1)c1cc(F)c(F)cc1Cl,-1.0,-15.5,-7.2,4323,-0.1
CCOc1ccc2c(c1)C(C)=CC(C)(C)N2C(=O)Nc1ccccc1,0.3,44.3*,-23.9,?,3.6
COc1ccc(-c2[nH]nc3c2C(c2ccccc2OC(=O)N2CCOCC2)C(C#N)=C(N)O3)cc1 (stereo not given),0.4,-10.5,0.1,20595*,-0.9
Cc1ccc(S(=O)(=O)NCC(=O)N2CCCC2)cc1,?,-10.8,-1.9,16845*,1.7
COc1ccc(C(=O)c2oc3ccccc3c2N)cc1,-3.8,-19.1,-7.5,20810*,-1.5
CC(C)Sc1nnc([C@@H](N)Cc2c[nH]c3ccccc23)o1,?,-1.6,1.8,18809*,-4.9
Cc1nn(C(=O)c2cc3c(s2)CCCC3)c(C)c1Sc1ccc(F)cc1,·,-6.0,·,·,·
N#CC1=C(N)Oc2n[nH]c(-c3ccc(F)cc3)c2C1c1cccc(OC(=O)N2CCOCC2)c1 (stereo not given),·,-15.2,·,·,·
COc1cc(OC)c2c(-c3ccccc3)cc(=O)oc2c1C(CC(=O)N1CCN(c2ccccc2)CC1)c1ccc(N(C)C)cc1 (stereo not given),-0.5,32.4,-6.1,3673,-2.4
COc1ccc(/C=N/N2CCN(c3ccccc3OC)CC2)cc1Br,1.3,·,?,2971,24.2
COc1cccc(CNC(=O)C2CCN(S(=O)(=O)N3CCCCC3)CC2)c1,-4.6,-11.6,-1.8,21716*,-2.1
Cc1ccc(C(=O)N2CCCCC2)cc1S(=O)(=O)N1CCCCCC1,0.5,-5.3,0.7,5688,1.3
Cc1ccc(NC(=O)c2ccccc2)s1,-1.7,-4.1,-8.1,24292*,-1.9
COc1cc(C(C)=O)ccc1OCC(=O)Nc1cc(-n2nc(C)cc2C)ncn1,·,-2.0,·,·,·
O=C(CSc1nc2ccccc2c(=O)[nH]1)Nc1ccc(C(=O)O)cc1,-5.2,-10.3,-11.5,?,-0.2
CC(C)(C)c1ccc(S(=O)(=O)NCC(=O)N2CC(n3ccnn3)C2)cc1,·,-2.0,·,·,·
Cn1cccc1[C@@H](O)CCNC(=O)C(=O)NCc1ccc(F)cc1,·,-5.0,·,·,·
C=CCn1c(SCC(=O)c2cccs2)nc2sc(CC)cc2c1=O,1.8,-21.6,4.7,22827*,1.3
SMILES,BoNT A protease,PriA SSB inh,BoNT-F LC inh,Autofluor counter,Anthrax LF prot
CC1(C)CC(=O)C(C(c2ccccn2)c2c[nH]c3ccccc23)=C(O)C1 (stereo not given),·,-6.0,·,·,·
CSc1ccccc1NC(=O)Nc1cccc(Cl)c1,0.5,-4.6,0.1,23180*,-1.7
O=[N+]([O-])c1ccccc1NN=Cc1ccccc1,·,-8.6,·,·,·
Cc1noc(C)c1C(=O)NNc1ccc(C(C)C)cc1,·,-13.3,·,·,·
COc1ccc(C(=O)C(Cc2ccccc2)N(C)C)cc1 (stereo not given),1.0,-17.5,1.4,16157*,-1.5
COc1ccc(/C=C2\C(=O)NCC(=O)N2C)cc1,4.6,-8.2,87.7*,6212,34.2*
c1ccc2c(c1)ccc1cccnc12,·,29.4,·,·,·
CCOC(=O)c1cc(OC(=O)c2ccccc2OC)n(-c2ccccc2)n1,?,5.7,10.9,20755*,-16.2
COC(=O)c1ccc(-n2nnnc2SC)cc1,-1.5,-10.2,2.2,?,22.5
